According to ChEMBL document CHEMBL1201862, “PubChem BioAssay data set” (2004):
Hit rate of the full screen: of about 130,000 compounds, about 1,200 (0.92%) were called active. Inconclusive results (about 3%) are left out. No cut-off for these calls is given here. The sample as a whole holds a higher share of actives than the screen did.

biological target: Cellular tumor antigen p53 (Homo sapiens) (UniProt P04637); test: qHTS Screen for Compounds that Selectively Target Cancer Cells with p53 Mutations: Cytotoxicity of p53ts Cells at the Permissive Temperature. [Related pubchem assays: 902 ]; assay type: functional
Sequence (P04637 whole entry, looked up): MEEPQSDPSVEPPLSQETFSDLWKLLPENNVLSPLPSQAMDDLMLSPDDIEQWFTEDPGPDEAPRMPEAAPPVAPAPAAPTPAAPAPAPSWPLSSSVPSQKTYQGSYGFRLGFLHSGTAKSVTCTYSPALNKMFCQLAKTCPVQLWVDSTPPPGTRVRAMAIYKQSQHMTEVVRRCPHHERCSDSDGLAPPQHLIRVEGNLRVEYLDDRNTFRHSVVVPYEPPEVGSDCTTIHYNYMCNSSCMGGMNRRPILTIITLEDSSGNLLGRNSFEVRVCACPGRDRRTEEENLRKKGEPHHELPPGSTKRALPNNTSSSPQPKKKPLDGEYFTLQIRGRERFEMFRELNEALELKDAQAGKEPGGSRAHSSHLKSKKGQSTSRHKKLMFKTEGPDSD

**Q.** Which Potency does the source give for `O=C(/C=C/c1ccc(Cl)cc1)c1cccs1` here?
**A.** 15.8 µM (active)

**Q.** Which Potency does the source give for `COc1ccccc1/C=C/C(=O)c1cccs1` here?
**A.** 10 µM (active)
